Experimental data taken from PubChem BioAssay AID848 (Columbia University Molecular Screening Center, 2007).
The campaign covered roughly 93,000 compounds. About 160 (0.17%) were called active.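 How the source made its calls: active means cell count reduction exceeding the screen mean by over 5 SD, scaled to untreated wells per plate (cut at about 78% in these data); inactive means the rest.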 The entries come from a sample that favours actives as a whole.

Assay: HUVEC nuclei count loss under TNFa – imaging, Hoechst nuclei count, cytotoxicity control for VCAM1 expression modulator project, primary screen (AID 848);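 further: cells counted after 24 h of TNF alpha exposure following the 1 h pretreatment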
Conditions: HUVEC TNFalpha-stimulated, at 2 µM, hits give high values

Row | Structure (SMILES) | cell count reduction
1 | O=C(Oc1ccccc1)Oc1ccc2c(c1)oc(=O)c1ccccc12 | -8.6% (inactive)
2 | COc1ccc(CCNC(=S)NC(=O)/C=C/c2ccc(C)cc2)cc1OC | -29.7% (inactive)
3 | CCCc1ccc(OCc2ccc(C(=O)N/N=C/c3cccc([N+](=O)[O-])c3)o2)c(OC)c1 | 11.6% (inactive)
4 | CN1/C(=c2/s/c(=C3/C(=O)N(c4ccccc4)NC3=Nc3ccccc3)n(C)c2=O)C(C)(C)c2ccccc21 | 3.8% (inactive)
5 | O=C(Nc1ccccc1Cl)O/N=C(/c1ccccc1)c1ccccn1 | 9.5% (inactive)
6 | CCCCOC(=O)Cn1c(=O)n(CC(=O)OCCCC)c2cc(C)ccc21 | -29.5% (inactive)
7 | Cc1cc(C)n2nc(C(=O)NC(C)(C)C)nc2n1 | 14.4% (inactive)
8 | COc1ccc(CN2CCn3ncc(C(=O)Nc4ccc(Cl)cc4Cl)c3C2=O)cc1 | -5.8% (inactive)
9 | O=C(CCCN1C(=O)c2ccccc2C1=O)Oc1ccc(Cl)cc1 | -17.1% (inactive)
10 | O=C(N/N=C\c1ccc(-c2ccc(Cl)c(Cl)c2)o1)C(=O)N1CCCC1 | -10.6% (inactive)
11 | O=C1CCCC2=C1C(c1ccccc1)n1c(s/c(=C/c3cccc(F)c3)c1=O)=N2 (configuration not stated) | -15.2% (inactive)
12 | O=C(c1ccccc1)C(Cn1cncn1)C(Sc1ccccc1)c1ccccc1 (configuration not stated) | -17.7% (inactive)
13 | Cc1ccc(NC(=S)NC(=O)c2ccc(-c3ccccc3)cc2)c(C)c1 | -14.1% (inactive)
14 | O=S(=O)(N/N=C\c1cccn1-c1ccccc1)c1ccc2ccccc2c1 | -15.3% (inactive)
15 | COc1cc(/C=N/O)cc(Br)c1OS(=O)(=O)c1ccc(C)cc1 | -20% (inactive)
16 | O=C1CSC(c2ccccc2)N1c1nc(-c2ccc(Cl)cc2Cl)cs1 (configuration not stated) | 12.4% (inactive)
17 | CCC(=O)Nc1ccc(C(=O)Nc2cccc(OC)c2)cc1 | -29.2% (inactive)
18 | CN(C)C(CNC(=O)CCCOc1ccccc1)c1ccco1 (configuration not stated) | -22.1% (inactive)
19 | CC(C(=O)Nc1ccc(F)c(F)c1F)N1CCCCCC1 (configuration not stated) | 0% (inactive)
20 | Clc1ccc(-c2cc(COc3ccccc3)no2)cc1Cl | 2% (inactive)
21 | CCOC(=O)c1nc(C)n(-c2ccc(Cl)cc2Cl)n1 | -3.8% (inactive)
22 | Cc1nnc(NC(=O)CSc2nc(C3CCCCC3)nc3ccccc23)s1 | -7.9% (inactive)
23 | COc1ccc(/C=C(\NC(=O)c2ccc(OC)c(OC)c2)C(=O)NCCc2c[nH]c3ccccc23)cc1 | -3.8% (inactive)
24 | CCC(C)n1c(-c2cc(OC)c(OC)c(OC)c2)nc2nc3ccccc3nc21 (configuration not stated) | 5.6% (inactive)

Row | Structure (SMILES) | cell count reduction
25 | O=C(CNC(=O)OCc1ccccc1)Oc1cc2oc(=O)cc(-c3ccccc3)c2cc1Cl | 0% (inactive)
26 | Cc1nn(Cc2ccccc2Cl)c(C)c1NC(=O)Cn1nc([N+](=O)[O-])c(Cl)c1C | 10.2% (inactive)
27 | CCCNS(=O)(=O)c1ccc2c(c1)CCCN2C(C)=O | 100% (active)
28 | COc1ccc(NS(=O)(=O)c2ccc(NC(=S)NC(=O)CC(C)C)cc2)cc1 | -22.5% (inactive)
29 | COc1ccccc1-c1n[nH]c2c1[C@H](C)CC[C@H]2C(C)C | -1.8% (inactive)
30 | O=C1CCN(C(=O)Nc2ccccc2)N1 | -11.8% (inactive)
31 | CN(C)/C=C/C(=O)c1ccccc1F | -9% (inactive)
32 | COc1ccc(/C=N/Nc2nc3ccccc3c(=O)[nH]2)cc1 | 18.9% (inactive)
33 | Cc1cc(-c2cccs2)nc(-n2cccc2)n1 | 3.7% (inactive)
34 | CC(Oc1ccc(-c2ccccc2)c(F)c1)c1ccn(S(=O)(=O)c2cccc3ccccc23)n1 (configuration not stated) | -7.1% (inactive)
35 | Cc1ccc(C2CC2C(=O)NN)cc1 (configuration not stated) | -10.3% (inactive)
36 | CCOC(=O)/C(=C\c1ccc([N+](=O)[O-])cc1)C(=O)c1cc(C(C)=O)c(Nc2ccccc2)s1 | 5.8% (inactive)
37 | COc1ccc(Oc2coc3cc(OC(=O)c4cncc(Br)c4)ccc3c2=O)cc1 | 7% (inactive)
38 | Cc1c(NC(=O)/C=C/C(=O)O)cccc1[N+](=O)[O-] | -2.4% (inactive)
39 | Cc1cc(C)c2nc(NC(=O)c3ccc4c(c3)OCO4)sc2c1 | -4.3% (inactive)
40 | O=C(Cc1ccc(S(=O)(=O)N2CCOCC2)s1)NCCC(c1ccccc1)c1ccccc1 | -20.2% (inactive)
41 | Cc1ccc(Oc2ccc3c(c2)C(=O)N(c2cccc4cccnc24)C3=O)cc1 | 16.6% (inactive)
42 | CSc1cc(C)n(-c2ccccc2C)c(=S)c1C(C)=O | -11.4% (inactive)
43 | Cc1n[nH]c(=S)n1/N=C/c1ccc(Br)o1 | -5.8% (inactive)
44 | Cc1cc(=O)oc2cc(OC(C)C(=O)Nc3ccc(N4CCOCC4)cc3)ccc12 (configuration not stated) | -7.6% (inactive)
45 | CNC(=S)NNC(=O)c1sccc1OCc1ccccc1 | -14.5% (inactive)
46 | Cc1ccc(-n2nc(N)c3c(=O)oc(N(C)C)nc32)cc1 | 5% (inactive)
47 | CCn1c2ccccc2c2cc(NC(=S)N3CCOCC3)ccc21 | -4% (inactive)
